# Measurements: PubChem BioAssay AID588726 (The Scripps Research Institute Molecular Screening Center, 2011)
# Screen size: about 360,000 compounds; about 8,200 (2.3%) were called active. What follows is part of a selection rich in actives, with near analogues and random picks from the rest. Unmarked numbers belong to inactive results. Cut-off read from the data, not from the text of the source: active = inhibition above about 27%; inactive = the rest.
# Molecular target: Fructose-bisphosphate aldolase (Mycobacterium tuberculosis (strain ATCC 25618 / H37Rv)) (UniProt P9WQA3)
# Sequence (P9WQA3 whole entry, looked up): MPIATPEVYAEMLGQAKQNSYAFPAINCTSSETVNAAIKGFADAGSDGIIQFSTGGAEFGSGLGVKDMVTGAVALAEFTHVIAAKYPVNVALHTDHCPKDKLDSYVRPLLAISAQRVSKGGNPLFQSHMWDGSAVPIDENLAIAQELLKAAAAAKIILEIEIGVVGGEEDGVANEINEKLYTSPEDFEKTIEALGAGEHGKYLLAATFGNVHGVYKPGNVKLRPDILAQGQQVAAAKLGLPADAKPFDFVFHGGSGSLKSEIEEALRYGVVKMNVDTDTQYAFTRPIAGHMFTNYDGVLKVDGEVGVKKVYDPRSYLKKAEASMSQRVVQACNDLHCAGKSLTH
# Assay: M. tuberculosis aldolase activity blockers – biochemical, fluorescence, strain H37Rv, primary screen (AID 588726);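 note: 0% = vehicle and 100% = reference inhibitor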
# Details: purified M. tuberculosis FBA, fluorescence read-out, at 1 µM, hits give high values
row,Structure (SMILES),inhibition
1,COc1ccc(C(CNC(=O)CSc2ccccc2)N2CCOCC2)cc1 (centres undefined),2.08%
2,O=C(NNC(=S)NC1CC2CCC1C2)c1ccc(Cl)cc1 (centres undefined),-1.27%
3,Clc1ccc(CSc2nnc([C@@H]3CCCN3)o2)cc1,4.22%
4,C=CCNc1nc(N)c(C(=C(C#N)C#N)c2ccccc2)s1,135% (active)
5,COc1ccc(C(=O)NCC2CCCN2S(=O)(=O)c2cccs2)cc1OC (centres undefined),2.94%
6,COc1ccc(NC(=O)CSc2nnc(C3CC3)n2C)cc1S(=O)(=O)N1CCCCC1,-1.4%
7,CC(C)(C)N1CC(c2nc3ccccc3n2Cc2ccc(F)cc2)CC1=O (centres undefined),-9.37%
8,C=CCOc1c2ccc(C(=O)N(CC)c3ccc(OC)cc3)cc2nn1C,17.6%
9,Cc1nn(Cc2ccccc2)c(C)c1C(=O)NCCCN1CCCC1=O,-1.19%
10,COCC(C)OC(=O)c1c(N)n(CCCN2CCOCC2)c2nc3ccccc3nc12 (centres undefined),104% (active)
11,O=S(=O)(c1ccc(Br)cc1)n1ccc2ccccc21,-4.37%
12,COC(=O)C1=NNC2(c3ccc(C)cc3)C(=O)N(c3cccc(C)c3C)C(=O)C12 (centres undefined),-2.73%
13,O=S(=O)(c1ccc(Cl)s1)N1CCC2(CC1)OCCO2,0.69%
14,CS(=O)(=O)Nc1ccc(C(=O)N2CCCC2)cc1,4.14%
15,CN(C)/C(CN1CCCCC1)=C1\N=C(c2ccccc2)OC1=O,-2.21%
16,CN(C)C(=O)N1CCNCC1,2.64%
17,CCOC(=O)Cc1cc(=O)[nH]c(=O)[nH]1,1.01%
18,O=C(CN1CCN(C(=O)C2CCCO2)CC1)Nc1c(Cl)cccc1Cl (centres undefined),-2.38%
19,O=C1/C(=C/c2coc3ccc(O)cc3c2=O)SC(=S)N1c1ccccc1,-0.97%
20,Cc1ccc(OCC(=O)Nc2ccc3oc(=O)ccc3c2)cc1C,1.09%
21,COc1ccc(NC(=O)N2CCC(Cc3ccccc3)CC2)cc1,53.4% (active)
22,CC(=O)NCC(=O)N1CCCC(C(=O)c2ccc3c4c(cccc24)CC3)C1 (centres undefined),33.7% (active)
23,c1ccc(-c2cc(N3CCCCC3)c3ccccc3n2)cc1,0.14%
24,Cn1c(=O)c2c(SCC(=O)NCC3CCCO3)nc(CC(C)(C)C)nc2n(C)c1=O (centres undefined),-0.73%

row,Structure (SMILES),inhibition
1,COC(=O)c1c(C)c(C)nc(N)c1C#N,82.5% (active)
2,Cc1coc2c1c(C)cc1oc(=O)c(CC(=O)NCC(=O)N[C@H](C(=O)O)C(C)C)c(C)c12,105% (active)
3,Cc1ccc(-n2nc3c(c2NC(=O)c2ccc4c(c2)OCO4)CSC3)c(C)c1,0.86%
4,CN(Cc1ccccc1)C(=O)CCNC(=O)Cn1cnc2ccccc2c1=O,5.26%
5,C=CCNC(=O)C1CC2c3ccccc3C1c1ccccc12 (centres undefined),-1.94%
6,CCc1ccc(Nc2ncc3c(n2)CC(c2ccco2)CC3=O)cc1 (centres undefined),8.11%
7,C=CCSc1nnc2c(n1)-c1cccc3cccc-2c13,-1.23%
8,CC(=O)Oc1ccc2c(C)c(CC(C)O)c(=O)oc2c1 (centres undefined),"797% [above what the read-out allows, likely interference] (active)"
9,CCOc1ccc(-c2noc(CCC(=O)NC3CCCC3)n2)cc1OC,1.23%
10,CCC(=O)Nc1cccc(C2=NOC3(C2)C[C@@H](C(N)=O)N(C(=O)c2cc([N+](=O)[O-])cc([N+](=O)[O-])c2C)C3)c1 (some centres undefined),-2.54%
11,CCOC(=O)Cc1c(C)nc2c(C#N)c(C)nn2c1C,46.4% (active)
12,O=C(Nc1cccc(Cl)c1)Nc1ccccc1NS(=O)(=O)c1cccs1,-6.91%
13,COc1ccc(CNC(=O)c2cc(C(=O)C3CC3)c[nH]2)cc1,5.17%
14,Cc1ccc(-c2nc3ccccc3[nH]c2=O)cc1,76.5% (active)
15,Cc1cc(=O)oc2cc(OC(C)C(=O)NCCc3ccc(S(N)(=O)=O)cc3)ccc12 (centres undefined),20.4%
16,CCCCCC(=O)Nc1ccc(S(=O)(=O)Nc2ccc(Cl)nn2)cc1,-0.48%
17,CCOc1ccc(C(=O)NC(=S)Nc2ccc(N3CCOCC3)c(Cl)c2)cc1[N+](=O)[O-],11%
18,NS(=O)(=O)c1ccc2nc(NC(=O)C3=COCCO3)sc2c1,1.72%
19,CSCCC(Nc1ccc(S(=O)(=O)N2CCOCC2)cc1[N+](=O)[O-])C(=O)OCC(=O)N(C(C)C)C(C)C (centres undefined),-2.32%
20,CCOC(=O)C=Cc1ccc(C(=O)OCC)[nH]1,-4.99%
21,Cc1ccc(NS(=O)(=O)c2cccs2)cc1S(=O)(=O)N1CCCCCC1,-1.86%
22,COCCCn1c(CCC(=O)O)ccc1-c1ccc(F)cc1,50.6% (active)
23,CCc1cc(C(c2ccccc2OC)N2CCOCC2)c(NC(=O)c2ccccc2)s1 (centres undefined),-1.6%
24,O=C(CSc1ncn[nH]1)Nc1nc2c(F)c(F)c(F)cc2s1,0.81%

row,Structure (SMILES),inhibition
1,CCSc1nnc(-c2cc3c(s2)-c2ccccc2CC3)o1,61.2% (active)
2,Cc1cc(C(C)(C)C)oc1C(=O)N(CC(=O)NC1CCCC1)Cc1ccc(Cl)cc1,3.61%
3,O=C(NCCCN1CCOCC1)c1ccccc1NS(=O)(=O)c1ccc(F)cc1,2.85%
4,CCOC(=O)N1CCN(Cc2nc3cc(NC(=O)CC)ccc3n2CC)CC1,0.91%
5,COCc1cc(=O)[nH]c(-c2ccc(C(F)(F)F)cc2)n1,2.51%
6,O=C(NCc1ccccc1)C1CNCC(C(=O)NCc2ccccc2)C1 (centres undefined),-0.79%
7,COC(=O)[C@]1(Cc2ccccc2)N[C@H](CN(C)S(=O)(=O)c2ccc(OC(F)(F)F)cc2)[C@@H]2C(=O)N(C)C(=O)[C@@H]21,0.06%
8,CCOC(=O)N1CCC(NC(=O)c2cnn3ccccc23)CC1,30.3% (active)
9,CC(=O)N1CC(=O)N(CC(=O)Nc2ccc(Br)cc2)C1=S,-0.11%
10,CC=CCn1c(SCCCc2ccccc2)nc2c1c(=O)[nH]c(=O)n2C,4.11%
11,O=C(NCCCN1CCCC1=O)c1ccc(S(=O)(=O)Nc2ccccc2)cc1,-1.21%
12,CCCCc1cc(=O)oc2c(C)c(OCC(=O)N3CCC(C(N)=O)CC3)ccc12,13.9%
13,Clc1ccc(Cl)c(Oc2ccc(Oc3nc(Cl)ccc3Cl)cc2)n1,4.19%
14,Cc1nc2nc(SCC(=O)Nc3cccc(F)c3)[nH]c2cc1Br,-2.16%
15,COc1ccc(S(=O)(=O)N2CCOC2CNC(=O)C(=O)NCc2ccc(F)cc2)cc1 (centres undefined),-0.16%
16,COC(=O)CSc1nc(C)c2ccc(OC)cc2n1,30.8% (active)
17,COc1ccccc1-n1c(C)nc2cc(C(=O)NCc3ccc4c(c3)OCO4)ccc21,0.13%
18,COC(=O)Cc1nc2c(N)nc(N)nc2[nH]c1=O,159% (active)
19,CN(C(=O)COC(=O)c1cc(-c2ccco2)nc2ccccc12)C1CCS(=O)(=O)C1 (centres undefined),4.55%
20,CCN(CC(=O)Nc1c(F)cccc1F)C(=O)c1ccc(-c2ccc(C(C)=O)cc2)o1,142% (active)
21,NS(=O)(=O)c1ccc(N2C(=O)C3C4CC(C(Br)C4Br)C3C2=O)cc1 (centres undefined),2.97%
22,COc1cccc2[nH]c(C(=O)NCCc3ccccc3)cc12,33.2% (active)
23,CN=C1C=C/C(=N/N=c2\ccn(O)cc2C)C=C1C,-28.4%
24,CC(C)(C)C(=O)CN1C2=NCCN2c2ccccc21,-3.57%

row,Structure (SMILES),inhibition
1,COc1ccc2oc(=O)c(C(=O)NCc3ccccn3)cc2c1,82.7% (active)
2,Cc1noc(C)c1C(=O)NCCc1ccc(S(N)(=O)=O)cc1,0.56%
3,O=c1cc(C(F)(F)F)[nH]c(=O)n1C1CCCCC1,-0.44%
4,O=C(CCN1CCCCC1)Nc1ccc(F)c(F)c1,-0.67%
5,Cc1sc2ccccc2c1CNC[C@H]1O[C@@H](n2ccc(=O)[nH]c2=O)[C@H](O)[C@@H]1O,1.01%
6,O=C(COc1cc2oc(=O)c3c(c2cc1Cl)CCC3)NCCCN1CCOCC1,6.36%
7,Cc1ccc(OCC(=O)Nc2ccccc2Sc2ccc(Cl)cc2)c([N+](=O)[O-])n1,-0.96%
8,CN1C(=O)c2ccc(NC(=O)c3c(F)c(F)c(F)c(F)c3F)cc2C1=O,37.5% (active)
9,CN(C)c1ccc(C2Nc3ccccc3C(=O)N2NS(=O)(=O)c2ccccc2)cc1 (centres undefined),-0.05%
10,Cc1oc(-c2ccccc2F)nc1CS(=O)CC(=O)NCCN1CCCCC1C (centres undefined),-1.66%
11,CCOC(=O)C1=C(N)N(c2ccc(C)cc2)C2=C(C(=O)CCC2)C1c1cccs1 (centres undefined),-1.49%
12,Cc1ccccc1NC(=O)COc1cccc2c1CCNC2=O,0.77%
13,Cc1ccc(NC(=O)CN2CCc3ccccc3C2)cc1C,0.22%
14,C=CCC1(C(=O)N(C)Cc2ccccc2)CCN(C(=O)OC(C)(C)C)CC1,-0.41%
15,COc1ccc(C2c3c(C)nn(-c4ccccc4)c3NC(=O)N2c2ccccc2)cc1 (centres undefined),-0.42%
16,COCc1c(N)c(C)nc(Cl)c1C#N,7.26%
17,COc1ccc(C)cc1N(CC(=O)N1CCCC1)S(=O)(=O)c1ccccc1,-1.91%
18,C=CCn1cc(C(=O)NCc2ccc(Cl)cc2)c(=O)c2cc(S(=O)(=O)N(CC)CC)ccc21,3.32%
19,CCN1CCN(C(=O)c2cc3cc4ccc(OC)cc4nc3s2)CC1,43.9% (active)
20,COc1cc(C(=O)NC2CCN(C)CC2)ccc1Nc1ncc2c(n1)N(C1CCC(O)CC1)CCC(=O)N2C (centres undefined),1.68%
21,CCOC(=O)c1cc2cc(C)ccc2[nH]1,31.8% (active)
22,O=C(CN1CCN(C2CCS(=O)(=O)C2)CC1)N1N=C(c2ccc(Cl)cc2)CC1c1ccco1 (centres undefined),-0.95%
